Sampled rows, rich in hits. Any-hit rate of the full collection: about 1.5%.
CRFR2-BP ag – agonists of CRF-BP/CRF-R2 complex, primary screen, cell-based, HEK293, calcium dye fluorescence, uHTS; CRF-binding protein / CRF receptor 2 complex (human); calcium dye fluorescence (FLIPR); percent of saturating CRF peptide response; activation, % at 13.2 µM; 350,000 compounds, 0.46% hits;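 active means activation of at least 50%, plus an integration ratio under a set limit after plate pattern correction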;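 further: plate controls were neutral control wells without compound for no effect and CRF at EC100 for full effect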
CRFBP-R2 block – antagonists of CRF-BP/CRF-R2 complex, primary screen, cell-based, HEK293, calcium dye fluorescence, uHTS | CRF-induced calcium fluorescence | inhibition, % at 11.8 µM | 350,000 compounds, 0.59% hits;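 active means inhibition of the ligand-induced calcium signal above about 50% at the single tested concentration, limit read from the data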
Cardiac RTF inh – cardiac RTF calcium sensitivity inhibitors, primary screen, biochemical, IANBD-TnC fluorescence, EC70 calcium | AID 493244, 2011 | IANBD-labeled cardiac RTF, Ca2+ fluorescence | 340,000 compounds, 0.12% hits | inhibition, % at 7.15 µM | Troponin I, cardiac muscle (Homo sapiens) + Troponin T, cardiac muscle (Homo sapiens) + …;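 active means inhibition above the mean inhibition of all tested compounds plus 3 SD, cut at about 17% in these data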;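 further: assay run at fixed EC70 calcium of 1.6 mM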
IDE inh – human IDE inhibitors in live cells, primary screen, fluorescence polarization, HEK cells, FAbetaB substrate. AID 434962, 2010. inhibition, % at 5.59 µM. FAbetaB cleavage. 320,000 compounds, 0.41% hits;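 active means percent inhibition above the average of all tested compounds plus 3 SD, set per screening campaign, cut at about 16% in these data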;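 further: IDE supplied by intact live HEK cells; FP after avidin binding of uncleaved biotin substrate so inhibition keeps polarization high; 0% = DMSO wells and 100% = 60 µM reference IDE inhibitor Ii1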
IDE act – human IDE activators in live cells, primary screen, fluorescence polarization, HEK cells, FAbeta-B substrate | Insulin-degrading enzyme (Homo sapiens), P14735 | FAbeta-B cleavage; 0% vehicle, 100% cell-free pure enzyme wells | activation, % at 5.96 µM | 340,000 compounds, 0.073% hits | AID 493087, 2011;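 active means activation above the mean of all tested compounds plus 3 SD, set per screening campaign, cut at about 17% in these data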
RTF Ca sens act – cardiac RTF calcium sensitivity activators, primary screen, biochemical, IANBD-TnC fluorescence, EC20 calcium; Troponin I, cardiac muscle (Homo sapiens) + Troponin T, cardiac muscle (Homo sapiens) + …; IANBD-labeled TnC RTF fluorescence at EC20 calcium; 0% EC20 calcium, 100% full calcium; activation, % at 7.2 µM; 340,000 compounds, 0.24% hits; AID 493008, 2010;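 active means activation above the mean over all tested compounds plus 3 SD, cut at about 30% in these data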;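 further: rise in fluorescence read as greater calcium sensitivity of cardiac thin filaments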
IDE cell inh cf – human IDE inhibitors in live cells, confirmation, fluorescence polarization, HEK cells, FAbetaB substrate; shares compounds with IDE inh; FAbetaB cleavage; inhibition, % at 5.59 µM; 1,200 compounds, 51% hits; AID 435028, 2010;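 active means mean inhibition across triplicate wells above the cutoff set by the earlier primary insulin-degrading enzyme screen, cut at about 16% in these data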;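 further: 0% = DMSO wells and 100% = 60 µM reference IDE inhibitor Ii1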
HEK cytotox – cytotoxicity in HEK cells, cytotoxicity control for IDE inhibitor project, cell-based, luminescence. AID 449730, 2010. 1,200 compounds, 28% hits. shares compounds with IDE inh. inhibition, % at 5.59 µM. HEK293 cytotoxicity, ATP luminescence; in the data active means inhibition above about 22%;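 further: 0% = vehicle wells and 100% = reference cytotoxic drug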
IDE FP artifact – fluorescent or optically active artefacts, dose response, artefact control for IDE inhibitor project, biochemical, fluorescence polarization | shares compounds with IDE inh | FP counterscreen for fluorescent artifacts, IDE probe project | IC50, µM | 30 tested, under 10 active; call rule not given here
* hit, by the source's call; i = inactive; · = no result shown; + = active, no number.

SMILES	CRFR2-BP ag	CRFBP-R2 block	Cardiac RTF inh	IDE inh	IDE act	RTF Ca sens act	IDE cell inh cf	HEK cytotox	others
COc1cccc(CNC(=O)Nc2cccs2)c1	-4	4	-2	6	1	2	·	·
Clc1ccc2c(NCc3ccccn3)ccnc2c1	2	4	-6	3	3	-4	·	·
Nc1c2c(nc3ccn(-c4ccccc4)c(=O)c13)CCCCC2	-6	-24	-11	18*	-8	-7	19*	15
NCCCC[C@H]1CNC(=O)C(=O)N1CCC12CC3CC(CC(C3)C1)C2	2	-7	-11	3	2	2	·	·
CSc1ccccc1C(=O)N1CCC(n2nccc2NC(=O)C(C)(C)C)CC1	-1	-4	-8	0	1	-2	·	·
Cc1nc2ccc(NC(=S)NC3CCCCC3)cc2nc1C	0	14	-6	21*	-5	-2	6	16
O=C(NCc1ccccc1)c1ccc2c(=O)[nH]c3c(C(=O)NCC4CCCO4)sc(=S)n3c2c1 (stereo unspecified)	-4	27	5	7	2	0	·	·
Cc1ccc(OCc2cc(C(=O)N3CCN(CC(=O)NC(C)C)CC3)no2)cn1	0	72*	-2	3	0	-1	·	·
CCN1C(=O)c2cccc3c(N)ccc(c23)C1=O	213	-136	i	24*	0	+	61*	11
COCCNC(=S)N1CCN(c2nc(-c3ccc(Cl)cc3)cs2)CC1	-1	29	0	17*	-18	0	11	15
O=c1oc2ccccc2nc1/C=C(\O)c1ccccc1	23	-31	·	-3	·	·	·	·
CC[N+]1(C)CCC(O)(/C=C/c2ccccc2)C(C(=O)/C=C/c2ccccc2)C1 (stereo unspecified)	-2	-1	1	·	-5	-1	·	·
O=C(CSc1ccc(S(=O)(=O)N2CCCCC2)cn1)Nc1ccccc1Br	-1	4	2	3	3	4	·	·
Cn1nc(CC(=O)N2CCN(c3ccccc3)CC2)c2ccccc2c1=O	0	2	-1	9	-2	8	·	·
Cc1ccc[n+](-c2nc([O-])sc2C=O)c1	92*	-55	-114	9	2	94*	·	·
Cc1c(C(=O)Nc2ccc(-c3nnc4n3CCCCC4)cc2)oc2c1ccc1ccccc12	1	-25	-1	23*	-12	-10	13	39*
COc1ccc(NC(=O)CSc2nnc(CN3CCOCC3)n2C)cc1Cl	0	-1	3	22*	-40	-2	23*	6	IDE FP artifact=>55
CC1Cc2ccccc2N1C(=O)CO/N=C/c1ccc(OC(F)F)cc1 (stereo unspecified)	2	5	12	-1	-3	0	·	·
O=C(Cc1ccccc1)NCC(=O)N1CCCCCC1	0	-1	-12	-6	5	-1	·	·
CCCCn1c(NC(=S)Nc2ccccc2)nc2ccccc21	-1	-77	-2	31*	-12	-20	12	12
O=C(CN1c2ccccc2Sc2ccccc21)NNC(=S)Nc1ccc(Cl)cc1	-1	-8	1	-1	-3	6	·	·
CCOCCCNc1nc2c(C)cccn2c(=O)c1/C=C1\SC(=S)N(C(C)CC)C1=O (stereo unspecified)	109*	-77	-33	17*	-4	29	80*	9
CNC(=S)N1CCN(c2nc(-c3ccc(Cl)cc3)cs2)CC1	-2	-1	0	18*	-13	-2	8	23*
NCCNC(=O)c1c(O)c2cccc3c2n(c1=O)CCC3	0	-3	8	·	-3	-1	·	·
CCOc1ccc(N2C(=O)S/C(=C\c3ccc(O)c(OC)c3)C2=O)cc1	4	-8	-4	19*	-11	-3	20*	7
SMILES	CRFR2-BP ag	CRFBP-R2 block	Cardiac RTF inh	IDE inh	IDE act	RTF Ca sens act	IDE cell inh cf	HEK cytotox	others
COC(=O)c1ccc(NC(=O)CN2C(=O)CSC2=O)cc1	8	-4	0	2	8	3	·	·
COc1ccc(C(C)C)cc1S(=O)(=O)Nc1cccnc1	0	-1	·	·	·	·	·	·
O=C(N/N=C/c1c(O)ccc2ccccc12)c1cccc(C(F)(F)F)c1	208*	-243	-40	180*	-132	24	137*	115*
Cc1cccc2cc(CN(CCN(C)C)C(=S)Nc3ccccc3)c(=O)[nH]c12	1	-21	-5	-7	0	-3	·	·
COc1ccccc1-c1ccc(/C=C2\C=CC(=O)O2)o1	119*	-127	·	29*	·	·	39*	12
CCCCCCc1cc2cc(-c3nnc(-c4ccccc4O)o3)c(=O)oc2cc1O	232*	-234	-140	38*	-70	58*	118*	8
CCCOC(=O)c1ccc(Oc2coc3c(CN(CC)CC)c(O)ccc3c2=O)cc1	-2	10	-10	20*	-9	0	6	11
COc1cccc(C(=O)Nc2nc(-c3ccc(S(=O)(=O)N4CCOCC4)cc3)cs2)c1	4	8	6	40*	-20	-7	16	58*
CC[n+]1c(C)sc2c3ccsc3ccc21	1	-17	-2	42*	-21	7	10	2
CN(C)Cc1ccccc1CNC(=O)c1cccc(S(=O)(=O)Nc2ccc3c(c2)OCO3)c1	-1	19	·	·	·	·	·	·
Cc1ccc(C)c(OC(=O)c2cccc(S(=O)(=O)N3CCN(C)CC3)c2)c1	1	-1	-1	5	-1	7	·	·
Cc1ccsc1/C=N/NC(=O)Cn1cnc2ccccc21	-1	-8	7	2	4	-3	·	·

Screens (PubChem)
